Test [1] concerns the target Cellular tumor antigen p53 (Homo sapiens) (UniProt P04637). As to the kind of experiment: Primary qHTS for small molecule compounds that upregulate eGFP-tagged delta133p53alpha (in N-terminal) cells. (AID 2060322). Also: nearly all actives have a fitted effect of over 75% in size. Also: potency is read from the fitted curve at half-maximal effect.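 As to activation: cells pre-induced with doxycycline then dosed without doxycycline; series mostly up to about 56 µM; 0% = DMSO vehicle and 100% = reference activator.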 The following applies: NCI-H358 eGFP-delta133p53alpha fluorescence, 24 h; activation: active compounds read high. The method in brief: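 NCI-H358 cells pre-induced 24 h with 10 ng/ml doxycycline for eGFP-delta133p53alpha, plated dox-free and exposed 24 h at 37C to titrated compounds. Fixed, Hoechst-stained; gated GFP peak intensity by laser scanning cytometry, normalized to DMSO (0%) and 57.5 uM 5-azacytidine (100%).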
On the technique in general: In qHTS, concentration-response curves come from the screen itself.

The target in test [2] is Aldehyde dehydrogenase, mitochondrial (Homo sapiens) (UniProt P05091). The experiment in a line: qHTS for Inhibitors of the Aldehyde Dehydrogenase Family (ALDH2) Primary screen (AID 2061308). Also: nearly all actives have a fitted effect of over 55% in size. Also: potency is read from the fitted curve at half-maximal effect.
Test [3] has as its target Retinaldehyde dehydrogenase 3 (Homo sapiens) (UniProt P47895). As to the kind of experiment: qHTS for Inhibitors of the Aldehyde Dehydrogenase Family (ALDH1A3) Validation screen (AID 2061312). Also: nearly all actives have a fitted effect of over 45% in size. Also: potency is read from the fitted curve at half-maximal effect.
Test [4] has the same target. As to the kind of experiment: qHTS for Inhibitors of the Aldehyde Dehydrogenase Family (ALDH1A3) Primary screen (AID 2061315).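 Also: plate controls were DMSO vehicle for no effect and reference inhibitor for full effect.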
Test [5] in a line: BET inhibitor-based combinations targeting novel dependencies in MECOM-rearranged (r) AML: OCI-AML3 cell line (AID 2202232). Also: nearly all actives have a fitted effect of over 35% in size. Also: potency is read from the fitted curve at half-maximal effect. The conditions noted are these: Potency: OCI-AML3 viability. The method in brief: (§1)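 A 48 hr incubation preceded viability reading by CellTiter-Glo, with 15 min room-temperature development. Dose series had 11 points; normalization used DMSO and empty wells; AUC was computed and mean-centered per line as Z-AUC.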

Test [6] is described as follows: BET inhibitor-based combinations targeting novel dependencies in MECOM-rearranged (r) AML: MV-4-11 cell line (AID 2202233). Also: nearly all actives have a fitted effect of over 45% in size. Also: potency is read from the fitted curve at half-maximal effect. In short, it runs like this: (§2)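 Each compound is tested in an 11-point concentration series against 500 seeded cells/well for 48 hr. The luminescent viability signal is normalized to DMSO and blank wells, then reduced to AUC and a cell-line-centred Z-AUC.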

Test [7] in a line: BET inhibitor-based combinations targeting novel dependencies in MECOM-rearranged (r) AML: AML-194 cell line (AID 2202237; also: nearly all actives have a fitted effect of over 40% in size; also: potency is read from the fitted curve at half-maximal effect). The method in brief:
as §1

Test [8] can be described thus: BET inhibitor-based combinations targeting novel dependencies in MECOM-rearranged (r) AML: UCSD-AML1 cell line (AID 2202235). Also: nearly all actives have a fitted effect of over 40% in size. Also: potency is read from the fitted curve at half-maximal effect. The method in brief:
as §2

The nature of test [9]: BET inhibitor-based combinations targeting novel dependencies in MECOM-rearranged (r) AML: HNT-34 cell line (AID 2202234). Also: nearly all actives have a fitted effect of over 35% in size. Also: potency is read from the fitted curve at half-maximal effect. In short, it runs like this:
as §2

In test [10] the target is Retinal dehydrogenase 2 (Homo sapiens) (UniProt O94788). As to the kind of experiment: qHTS for Inhibitors of the Aldehyde Dehydrogenase Family (ALDH1A2) Confirmation screens (AID 2061314). Also: nearly all actives have a fitted effect of over 65% in size. Also: potency is read from the fitted curve at half-maximal effect.
For test [11], the target named is Aldehyde dehydrogenase 1A1 (Homo sapiens) (UniProt P00352). The experiment in a line: qHTS for Inhibitors of the Aldehyde Dehydrogenase Family (ALDH1A1) Confirmatory screens (AID 2061316). Also: nearly all actives have a fitted effect of over 65% in size. Also: potency is read from the fitted curve at half-maximal effect.
Test [12] is described as follows: BET inhibitor-based combinations targeting novel dependencies in MECOM-rearranged (r) AML: AML-191 cell line (AID 2202236; also: nearly all actives have a fitted effect of over 35% in size; also: potency is read from the fitted curve at half-maximal effect). The method in brief: as §1
The nature of test [13]: BET inhibitor-based combinations targeting novel dependencies in MECOM-rearranged (r) AML: SET-2 cell line (AID 2202231).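 Also: plate controls were DMSO treated cells for no effect and wells without cells for full effect; nearly all actives have a fitted effect of over 35% in size.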 The conditions noted are these: SET-2 AML cells viability, CellTiter-Glo luminescence, 48 h; viability: active compounds read low, series mostly up to about 46 µM. In short, it runs like this: as §1
In general terms: ATP-based viability assays read luminescence as a measure of living cells.

Where “and” joins values, the source holds several entries; their conditions need not be identical. Identical values can stand only once. Records with an inconclusive call do not appear. Values without a mark were called inactive. Calls of active or inactive are those of the source. Calls follow the shape of the dose curve; as a rule, active = well fitted curve in the direction sought with a large enough effect; inconclusive = small, poorly fitted or top-dose-only effect, or another doubt; inactive = no such curve, though single readings can be large; an effect the other way counts as inactive or inconclusive.

Chain of Cellular tumor antigen p53 (Homo sapiens) (P04637 whole entry, looked up): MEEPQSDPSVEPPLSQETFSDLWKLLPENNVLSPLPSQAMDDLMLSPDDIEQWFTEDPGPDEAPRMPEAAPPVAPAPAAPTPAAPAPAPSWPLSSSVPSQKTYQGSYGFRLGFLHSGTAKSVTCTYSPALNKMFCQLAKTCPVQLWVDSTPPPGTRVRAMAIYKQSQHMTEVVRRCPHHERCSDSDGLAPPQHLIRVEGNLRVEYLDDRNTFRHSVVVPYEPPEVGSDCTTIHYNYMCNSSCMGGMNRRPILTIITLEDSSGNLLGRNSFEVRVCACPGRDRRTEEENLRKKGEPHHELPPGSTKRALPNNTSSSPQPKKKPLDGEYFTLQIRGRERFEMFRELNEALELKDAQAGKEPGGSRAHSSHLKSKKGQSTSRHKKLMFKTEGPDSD

`O=C1[C@H](CC[C@H](O)c2ccc(F)cc2)[C@@H](c2ccc(O)cc2)N1c1ccc(F)cc1`: the activation in test [1] was -8.47% and 7.16%. Further, the Potency result in test [2], in test [3] and in test [4] was “inactive” throughout. In addition, the Potency in test [5] is 20.9 µM (active); in test [6], 16.6 µM (active).

In the case of `C[C@@]1(C(=O)Nc2ccc(F)nc2)CCCN1c1nc(Nc2cc(C3CC3)[nH]n2)c2cccn2n1`, the activation in test [1] is 19.3%. Besides, the Potency entry in [2], in [3] and in [4] was “inactive” in each case. The Potency in [5] was 0.0742 µM (active); in [6] it was 2.95 µM (active); in test [7] it was 1.48 µM (active).

Take `O=C(c1cc(Cc2n[nH]c(=O)c3ccccc23)ccc1F)N1CCN(C(=O)C2CC2)CC1`: the activation in [1] is 8.16% and -16.2%. Also, the Potency result in test [2], in test [3] and in test [4] was “inactive” throughout. The Potency in test [6] is 8.33 µM (active).

As for `CCC[C@H](N[C@H]1CCc2cc(F)cc(F)c2C1)C(=O)Nc1cn(C(C)(C)CNCC(C)(C)C)cn1`, the activation in test [1] is -12.9%. In addition, the Potency result in test [2], in test [3], in test [4], in test [8] and in test [7] was “inactive” each time. In addition, the Potency in [5] was 11.8 µM (active).

In the case of `C/C=C/C(O)C1OC(=O)CC1Nc1ccc(C(=O)O)cc1` (stereo not drawn), the activation in [1] is 5.34%. The Potency result in [2] and in test [4] was “inactive” each time.

For `CNC(=O)c1ccc2c(C(=Nc3cccc(CN(C)C)c3)c3ccccc3)c(O)[nH]c2c1`, in test [1], the activation is -0.477%. Besides, the Potency result in test [2], in test [3] and in test [8] was “inactive” each time. Further, the Potency was 1.66 µM (active) in [6] and 20.9 µM (active) in [9].

For `CC(C)COc1ccc(CNC(=O)N(Cc2ccc(F)cc2)C2CCN(C)CC2)cc1`, the activation in test [1] is -15.7%. In addition, the Potency entry in [2] and in [4] was “inactive” throughout.

Regarding `Cc1ccc(CNc2ncnc3ccc(-c4ccc(CO)o4)cc23)o1`, the activation in test [1] was -4.46%. Also, the Potency entry in [2], in test [10] and in [4] was “inactive” throughout. Also, the Potency in test [11] is 4 µM (active).

With `COc1cc(OC)c2c(=O)[nH]c(-c3cc(C)c(OCCO)c(C)c3)nc2c1`, the activation in [1] is -0.477%. Further, the Potency result in test [2], in test [3] and in test [4] was “inactive” in each case. Further, the Potency is 16.6 µM (active) in [6], 16.6 µM (active) in [12] and 20.9 µM (active) in test [7].

Take `CC(C)c1cc(-c2n[nH]c(=O)n2-c2ccc3c(ccn3C)c2)c(O)cc1O`: the activation in [1] is -0.957% and -3.82%. The Potency result in [2], in test [3] and in test [4] was “inactive” each time. Further, the Potency is 0.0235 µM (active) in [6] and 0.0468 µM (active) in test [8].

For the molecule `O=C(Nc1cccnn1)N1CCC(=Cc2cccc(Oc3ccc(C(F)(F)F)cn3)c2)CC1`, in test [1], the activation was -1.43%. The Potency entry in [2], in test [3], in test [4] and in test [8] was “inactive” each time. Besides, the Potency in test [12] and in test [7] was 18.6 µM (active) in each case.

Broadly, the viability is a read-out of living cells in per cent, often relative to untreated cells. Regarding `N#Cc1c(O)c2c(-c3ccc(-c4ccccc4O)cc3)csc2[nH]c1=O`, the activation in [1] is 4.35% and -11.5%. Besides, the Potency in [2] is 17.8 µM (active); in test [10] it was 12.7 µM (active). The Potency result in test [4], in test [5], in test [6], in test [9], in test [8] and in test [12] was “inactive” throughout. Besides, the Potency entry in test [7] is “inactive”. Moreover, the viability in test [13] is 120%.

For the molecule `CC(CO)C1CCC2(C)CC3C(CO)CC(O)C3C(C)(O)C/C=C/12` (stereo not drawn), in test [1], the activation was -8.04%. In addition, the Potency entry in test [2] and in test [4] was “inactive” each time.

For the molecule `COc1cc2c(NC3CCN(CC4CCCCC4)CC3)nc(N3CCCN(C(C)C)CC3)nc2cc1OCCCN1CCCCC1`, the Potency was 43.2 µM (active) in [1]; 6.61 µM (active) in test [6]; 10.5 µM (active) in test [8]; 9.34 µM (active) in [12]; 16.6 µM (active) in test [7]. In addition, the Potency result in [2], in test [3] and in test [4] was “inactive” each time.

Regarding `N#Cc1ccc(Oc2ccc3c(c2)COB3O)cc1`, the activation in test [1] was 19.4% and -4.77%. Moreover, the Potency entry in test [2] and in test [9] was “inactive” in each case. The Potency in test [3] is 2.82 µM (active); in [12], 13.2 µM (active). In addition, the viability in [13] was 109%.

Regarding `COC(=O)CCC(=O)OC[C@]1(C)CCC[C@@]2(C)C3CC[C@]4(C)C=CC3(CCC12)C4` (stereo partly drawn), in test [1], the activation was -8.4%. Also, the Potency result in [2] and in test [4] was “inactive” throughout.

For `CNCc1ccc(-c2[nH]c3cc(F)cc4c3c2CCNC4=O)cc1`, the activation in test [1] was 35.7%. The Potency entry in [2] and in test [3] was “inactive” each time. Also, the Potency in test [6] was 11.8 µM (active).

For `C[C@@H](NC(=O)c1ncnc(N)c1Cl)c1ncc(C(=O)Nc2cc(C(F)(F)F)c(Cl)cn2)s1`, in test [1], the activation is 19.6%. In addition, the Potency result in test [2], in test [3] and in test [4] was “inactive” each time. In addition, the figures for the Potency in [9] and in test [8] were 2.35 µM (active) and 8.33 µM (active), respectively.

Regarding `C=C1C(=O)O[C@@H]2[C@H]1CC(=O)[C@H](C)[C@@](O)(C(=O)/C=C/C)[C@H]2OC(=O)C(C)CC` (stereo partly drawn), the Potency in test [1] was 5.88 µM (active); in test [10] it was 4.4 µM (active). In addition, the Potency result in test [2], in [4] and in [11] was “inactive” in each case.

`Nc1ncnc2c1c(-c1cccc(OCc3ccccc3)c1)cn2C1CC(CN2CCC2)C1` (stereo not drawn): the activation in test [1] is 26% and 8.59%. Besides, the Potency entry in test [2], in [3] and in test [4] was “inactive” in each case. For the same molecule, the Potency was 18.6 µM (active) in test [9], 18.6 µM (active) in test [12] and 16.6 µM (active) in [7].

On to `CC1CC(=O)C2=C(O1)OC1(C)CCC3C(C)(C)C=CC(=O)C3(C)C1C2` (stereo not drawn), for which, in test [1], the activation was -29.5%. Besides, the Potency result in test [2] and in test [4] was “inactive” each time.

(Values after PubChem BioAssay (NCATS).)
